In PubChem BioAssay AID2546 (National Center for Advancing Translational Sciences (NCATS), 2010):
Several values for one entry are separate records, joined by “and”; a condition that tells them apart may be missing. Equal entries are not always repeated. Hit rate of the full screen: of about 310,000 compounds, about 11,000 (3.5%) were called active. Entries that show only a call come without a potency. About 8% were inconclusive and are not listed. This is one part of a sample in which actives are shown more often than they occur. A number with no mark means an inactive call. The call rests on the fitted dose curve; in most records, active means well fitted inhibition curve with a large enough effect; inconclusive means small, poorly fitted or top-dose-only effect, or effect the other way; inactive means flat fitted curve, though single readings scatter.

assay: VP16 counterscreen qHTS for inhibitors of ROR gamma transcriptional activity; details: Drosophila S2 Gal4-VP16 UAS-luciferase, luminescence, 20 h; series mostly up to 53.6 µM;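 further: Gal4-VP16 expression switched on by copper sulfate through the metallothionein promoter; nearly all actives have a fitted effect of over 50% in size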
Potency means the concentration at half of the fitted maximal effect.

Compound	Potency	activity, negative = inhibition
Cn1c(=O)c2c(nc(NCc3ccccc3)n2CC(N)=O)n(C)c1=O	inactive	–
CN(Cc1ccccc1)C(=O)C1CCCN(c2ncnc3c2nc2n3CCCCC2)C1 (configuration not stated)	inactive	–
CCC(=O)N1c2ccc(S(=O)(=O)NCc3ccco3)cc2CC1C (configuration not stated)	inactive	–
O=C(NC1CC1)C(Cc1ccccc1)NS(=O)(=O)c1ccccc1F (configuration not stated)	inactive	–
CCC(=O)Nc1ccc2nc(C)n(Cc3ccccc3Cl)c(=O)c2c1	inactive	–
COc1cc(C(=O)NC2CCN(Cc3ccccc3)CC2)cc(Cl)c1OC(C)C	inactive	–
COc1ccc(C)cc1N(C(=O)Cn1nnc(-c2ccc(C)o2)n1)C(C(=O)NC1CCCC1)c1ccncc1 (configuration not stated)	inactive	–
Cc1noc(C)c1CCC(=O)N1CCCC(CO)(Cc2ccccc2)C1 (configuration not stated)	inactive	–
O=C1OC2(CCCCC2)CC2=C1C1O[C@](c3ccsc3)(Cc3ccccc31)O2	–	-4.71% [at 10 µM]
COc1ccc(/C=N/Nc2cc(N3CCOCC3)nc(C)n2)c(OC)c1	inactive	–
COc1ccc(Cl)cc1C(=O)NNC(=S)NC1CCCC1	inactive	–
CCOC(=O)/C(=C\c1ccc([N+](=O)[O-])cc1)C(=O)c1cc(C(C)=O)c(Nc2ccccc2)s1	5.62 µM (active)	–
CC1CCCC(C)N1C(=O)CSc1nnnn1C1CCCC1 (configuration not stated)	inactive	–
COc1ccc(/C=N/NC(=O)c2ccc3c(c2)OCCO3)c(OC)c1	inactive	–
COc1ccc(-c2nnc3ccc(SCc4ccccc4)nn23)cc1	inactive	–
COc1ccc(CNC(=O)CN(Cc2ccccc2Cl)C(=O)c2csnn2)cc1	inactive	–
CC1Sc2ccc(S(=O)(=O)CCC(=O)NCc3ccccc3Cl)cc2NC1=O (configuration not stated)	inactive	–
C=CCc1ccccc1OCC(=O)N/N=C/c1ccccc1OCC	inactive	–
Cc1cccc(N2CCN(C(=O)c3cccc(N4C(=O)C5C6C=CC(C6)C5C4=O)c3)CC2)c1C (configuration not stated)	inactive	–
Cc1[nH]c(C)c(S(=O)(=O)N2CCN(c3cccc(C(F)(F)F)c3)CC2)c1C(=O)N1CCCC1	inactive	–
COc1cccc2c(N/N=C/c3ccco3)cc(C)nc12	inactive	–
Oc1ccccc1CN1CCN(C(c2ccccc2)c2ccccc2)CC1	inactive	–
O=c1c2ccccc2nc2n1C1(CCCCC1)Cc1ccccc1-2	inactive	–

Compound	Potency	activity, negative = inhibition
CC(=O)N(CCCN(C)C)c1nc2ccc(C)cc2s1	inactive	–
COc1cccc(NC(=O)CN(C)C(=O)Cc2ccc(Cl)cc2Cl)c1	inactive	–
CCOc1ccc2c(c1)C(c1ccc(C)cc1)=NNC(c1ccc(C)cc1)=N2	15.8 µM (active)	–
CC(Oc1ccc(Br)cc1Br)C(=O)NC1CCCC1 (configuration not stated)	inactive	–
O=[N+]([O-])c1ccccc1S(=O)(=O)Nc1cccc2cccnc12	1.41 µM (active) and 1 µM (active)	–
CCOC(=O)Cc1csc(NC(=O)CSc2nc(C)cc(=O)[nH]2)n1	inactive	–
N#Cc1ccc(C2N=C(c3ccccc3)NO2)cc1 (configuration not stated)	inactive	–
COc1ccc2[nH]c(=O)c(CN(Cc3cccnc3)S(=O)(=O)c3ccccc3F)cc2c1	inactive	–
COc1ccc(-c2cc(C(=O)N3CCN(c4ccc(F)cc4)CC3)no2)cc1	inactive	–
O=C(c1cc2ccccc2o1)N1CCN(c2cccc(C(F)(F)F)c2)CC1	inactive	–
CC(C)c1nc2cc(C(=O)NC(C)c3cnn(C)c3)ccc2o1 (configuration not stated)	inactive	–
CNC(=O)C(=O)N/N=C/c1ccccn1	inactive	–
COC(=O)c1ccccc1NC(=O)CSc1n[nH]c(-c2ccncc2)n1	inactive	–
O=C(NNS(=O)(=O)c1ccc(F)cc1)c1ccc([N+](=O)[O-])cc1Cl	inactive	–
O=C1CCN(CCc2ccccc2)CCN1CCOc1ccccc1	inactive	–
Cc1ccc(NC(=O)Nc2cccnc2)cc1	inactive	–
CCc1ccc(NC(=O)CC2C(=O)NCCN2C(=S)Nc2ccccc2)cc1 (configuration not stated)	inactive	–
Cc1cc(C)n(-c2nc(SCC(=O)N3CCCC3)c3c4c(sc3n2)CCCC4)n1	10 µM (active)	–
O=C(Nc1ccncc1)c1ccc(Cl)c([N+](=O)[O-])c1	inactive	–
CCCCn1c(N)c(N(CC)C(=O)c2ccccc2C(F)(F)F)c(=O)[nH]c1=O	inactive	–
CC(C)NC(=O)COCc1cc(-c2ccc3c(c2)OCO3)on1	inactive	–
CCn1c(SCC(=O)Nc2ccc(Br)cc2)nc2sc3c(c2c1=O)CCN(C)C3	inactive	–
COc1ccc(N2CCN(S(=O)(=O)CCNC(=O)C34CC5CC(CC(C5)C3)C4)CC2)cc1	inactive	–

Compound	Potency	activity, negative = inhibition
CCOC(=O)c1ccc(NC(=O)Cn2cnc3cc(C)c(C)cc32)cc1	7.08 µM (active)	–
COc1ccc(-n2c(=S)[nH]c3sc4c(c3c2=O)CCc2ccccc2-4)cc1	0.251 µM (active)	–
Cn1c(=O)c(=O)n(C)c2cc(S(=O)(=O)CCC(=O)N3CCCCC3)ccc21	inactive	–
CCOc1cc(/C=N/Nc2cc(C)nc3ccc(C)cc23)ccc1O	inactive	–
Cc1cccc(C(=O)Nc2ccccc2N2CCN(c3ccc(F)cc3)CC2)c1	inactive	–
S=c1[nH]c2ccccc2c2ccccc12	17.8 µM (active)	–
CCc1ccc(-c2nc(SCC(=O)NC3CCCC3)n[nH]2)cc1	14.1 µM (active)	–
CCOC(=O)[C@H]1[C@H]2COc3cc(OC)ccc3[C@@H]2N2C(=O)N(c3ccc(Br)cc3)C(=O)[C@@]12C	inactive	–
Cc1ccnc(N2C(=O)c3ccccc3C2Nc2ccc3c(c2)OCCO3)c1 (configuration not stated)	inactive	–
CCOC(=O)c1[nH]cnc1C(=O)Nc1ccccc1C	inactive	–
COc1ccc(CCNC(=O)C(=O)NCC2OCCN2S(=O)(=O)c2ccc(OC)c(C)c2)cc1 (configuration not stated)	inactive	–
COc1ccc(NC(=O)C2COc3ccccc3O2)cc1 (configuration not stated)	inactive	–
C/C(=N\NC(=S)Nc1ccc(C)cc1)c1cc2ccccc2o1	0.794 µM (active)	–
CCOc1cc(C2/C(=C(/O)c3ccc(S(=O)(=O)N4CCCCC4)cc3)C(=O)C(=O)N2CCOC)ccc1O (configuration not stated)	inactive	–
CCCCC1S/C(=N/N=C/c2cccs2)NC1=O (configuration not stated)	0.316 µM (active)	–
Cc1ccc(C)c(N2CCN(C(=O)CCCCCn3c(=S)[nH]c4ccc(N5CCOCC5)cc4c3=O)CC2)c1	5.62 µM (active)	–
COc1cccc(CNS(=O)(=O)c2ccc3c(c2)N(C(C)=O)CCS3)c1	inactive	–
COc1cc(/C=N/O)ccc1OCc1ccc([N+](=O)[O-])cc1	inactive	–
CCOC(=O)N1CCN(C(c2cccnc2)c2ccc3cccnc3c2O)CC1 (configuration not stated)	6.31 µM (active)	–
Cc1cc(N/C=C\C(=O)c2ccc(Cl)c(Cl)c2)no1	inactive	–
CC1CCN(CC(=O)Nc2nccs2)CC1	inactive	–
